Measurements taken from PubChem BioAssay (EPA / NIEHS).
Values joined by “and” are separate entries in the source; they are usually repeats but may differ in a detail not shown here. Identical values can stand only once. Records with an inconclusive call do not appear. More than one record can exist for a structure, and the calls need not agree. Active and inactive are the calls of the source. How the source made its calls, unless noted: active means hit-call score of the fitted dose curve at least 0.9, where 1 is the maximum; inactive means score below 0.9.

Key:
[1] = molecular target: human Peroxisome Proliferator-activated Receptor alpha (PPARa), PPARA (gene 5465) (UniProt Q07869); assay: ATG_PPARa_TRANS: Attagene TRANS-FACTORIAL HepG2 Assay for human Peroxisome Proliferator-activated Receptor alpha (PPARa) (AID 2283001; active means hit-call score of the fitted dose curve at least 0.9, where 1 is the maximum;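 on AC50: potency for gain of reporter signal over DMSO so agonist or activator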)
Method in brief: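 Exposure: 24 h, transiently transfected HepG2 cells. Endpoint: GAL4-UAS reporter mRNA, RT-PCR with capillary electrophoresis fluorescence. Baseline: DMSO; increases fitted.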

[2] = read-out: Intercellular Adhesion Molecule 1 (ICAM1), ICAM1 (gene 3383); assay: BSK_3C_ICAM1: BioMAP Diversity Plus: 3C Assay for Intercellular Adhesion Molecule 1 (ICAM1) Biomarker Activity (AID 2283003); conditions: primary human endothelial cells (HUVEC); actives raise or lower the signal
Method in brief: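 ELISA read-out of ICAM-1; HUVEC (primary human), 3C system, 24 h post-dosing; bidirectional fit vs DMSO baseline.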

[3] = molecular target: human Retinoic Acid Receptor beta (RARb), RARB (gene 5915) (UniProt P10826); assay: ATG_RARb_TRANS: Attagene TRANS-FACTORIAL HepG2 Assay for human Retinoic Acid Receptor beta (AID 2283004; active means hit-call score of the fitted dose curve at least 0.9, where 1 is the maximum)
Method in brief: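 Readout is reporter mRNA induction: RNA reverse-transcribed, PCR-amplified, FAM-labelled, HpaI-cut and resolved by capillary electrophoresis. Transiently transfected HepG2 cells carrying exogenous NR–Gal4 chimeras were dosed for 24 h; activity fitted upward relative to DMSO.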

[4] = molecular target: Retinoic acid receptor alpha (Homo sapiens) (UniProt P10276); assay: ATG_RARa_TRANS: Attagene TRANS-FACTORIAL HepG2 Assay for human Retinoic Acid Receptor alpha (RARa) (AID 2283005; active means hit-call score of the fitted dose curve at least 0.9, where 1 is the maximum)
Method in brief: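 HepG2 cells transiently transfected with multiple reporter units expressing chimeric RARα-GAL4 fusion, with GAL4-UAS-driven reporters. After 24 h compound exposure, reporter mRNA induction quantified by RT-PCR and capillary electrophoresis with fluorescent labeling; gain-of-signal fitted relative to DMSO control.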

[5] = BSK_3C_Proliferation: Cell Proliferation Assessment in the BioMAP Diversity Plus: 3C Assay (AID 2283006); conditions: primary human endothelial cells (HUVEC);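 on AC50: potency may reflect either rise or fall in cell number versus DMSO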
Method in brief: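 HUVEC, sub-confluent; 48 h chemical exposure; 10% TCA fix, 0.1% SRB stain, A560 total protein. Gain or loss of signal fitted both directions vs DMSO control.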

[6] = molecular target: Peroxisome proliferator-activated receptor gamma (Homo sapiens) (UniProt P37231); assay: ATG_PPARg_TRANS: Attagene TRANS-FACTORIAL HepG2 Assay for human Peroxisome Proliferator-activated Receptor-gamma (PPARg) (AID 2283007; active means hit-call score of the fitted dose curve at least 0.9, where 1 is the maximum)
Method in brief: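 After 24 h of chemical exposure, transfected HepG2 cells carrying PPARγ-Gal4 chimera reporter constructs are lysed for RNA. Reporter transcripts are measured by RT-PCR and capillary electrophoresis with fluorescent labelling, and gain of signal is fitted versus DMSO.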

[7] = molecular target: Nuclear receptor subfamily 1 group I member 2 (Homo sapiens) (UniProt O75469); assay: ATG_PXR_TRANS: Attagene TRANS-FACTORIAL HepG2 Assay for human Pregnane X Receptor (PXR) (AID 2283008; active means hit-call score of the fitted dose curve at least 0.9, where 1 is the maximum)
Method in brief: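 HepG2 transfected (FuGene 6) with GAL4-UAS reporter units + PXR-Gal4 chimera; dosed 24 h. Total RNA → oligo(dT) RT → PCR → 6-FAM primer extension → HpaI cut → CE. Gain-of-signal vs DMSO.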

[8] = molecular target: human Retinoic Acid Receptor gamma (RARg), RARG (gene 5916) (UniProt P13631); assay: ATG_RARg_TRANS: Attagene TRANS-FACTORIAL HepG2 Assay for human Retinoic Acid Receptor gamma (RARg) (AID 2283009; active means hit-call score of the fitted dose curve at least 0.9, where 1 is the maximum)
Method in brief: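 Readout: reporter transcript levels via RT-PCR, 6-FAM primer-extension labelling, HpaI digestion and capillary electrophoresis. Cells: HepG2 carrying transfected RARg-GAL4 chimera plus UAS reporter set. Dosing 24 h; DMSO negative control.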

[9] = molecular target: human RAR-related Orphan Receptor beta (RORb), RORB (gene 6096) (UniProt Q92753); assay: ATG_RORb_TRANS: Attagene TRANS-FACTORIAL HepG2 Assay for human RAR-related Orphan Receptor beta (RORb) (AID 2283010; active means hit-call score of the fitted dose curve at least 0.9, where 1 is the maximum)
Method in brief: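 HepG2, transient MRTU transfection (GAL4-UAS reporters, exogenous NR-Gal4 chimeras); 24 h compound exposure; total RNA → RT-PCR → 6-FAM primer extension → HpaI digest → CE fluorescence. Positive direction vs DMSO baseline.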

[10] = molecular target: human RAR-related Orphan Receptor gamma (RORg), RORC (gene 6097) (UniProt P51449); assay: ATG_RORg_TRANS: Attagene TRANS-FACTORIAL HepG2 Assay for human RAR-related Orphan Receptor gamma (RORg) (AID 2283011; active means hit-call score of the fitted dose curve at least 0.9, where 1 is the maximum)
Method in brief: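 Transient MRTU transfection of HepG2 (TRANS format, exogenous NR-Gal4 chimera). 24 h dosing. Total RNA → oligo(dT) RT → PCR → 6-FAM labelling → HpaI cut → CE. Gain vs DMSO.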

[11] = molecular target: Retinoic acid receptor RXR-alpha (Homo sapiens) (UniProt P19793); assay: ATG_RXRa_TRANS: Attagene TRANS-FACTORIAL HepG2 Assay for human Retinoid X Receptor alpha (RXRa) (AID 2283012; active means hit-call score of the fitted dose curve at least 0.9, where 1 is the maximum)
Method in brief: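 Read-out: fluorescent reporter-transcript fragments quantified by capillary electrophoresis after RT-PCR. Transiently transfected HepG2 cells carrying GAL4-UAS reporters and NR-GAL4 chimeras were exposed to chemical for 24 h; activity scored as increase over DMSO.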

[12] = molecular target: human Retinoid X Receptor beta (RXRb), RXRB (gene 6257) (UniProt P28702); assay: ATG_RXRb_TRANS: Attagene TRANS-FACTORIAL HepG2 Assay for human Retinoid X Receptor beta (RXRb) (AID 2283013; active means hit-call score of the fitted dose curve at least 0.9, where 1 is the maximum)
Method in brief: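 Read-out: reporter mRNA induction via RT-PCR plus capillary electrophoresis fluorescence, analysed as signal increase relative to DMSO. Cells were human HepG2, transiently transfected with GAL4-UAS reporter constructs and chimeric receptor-Gal4 fusions, dosed for 24 h.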

[13] = molecular target: human Thyroid Receptor alpha (THRa1), THRA (gene 7067) (UniProt P10827); assay: ATG_THRa1_TRANS: Attagene TRANS-FACTORIAL HepG2 Assay for human Thyroid Receptor alpha (THRa1) (AID 2283014; active means hit-call score of the fitted dose curve at least 0.9, where 1 is the maximum)
Method in brief: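 Transient HepG2 transfection, NR-Gal4 chimera driving GAL4-UAS reporters; 24 h compound exposure; total RNA, oligo(dT) RT, PCR, fluorescent primer extension, capillary electrophoresis. Upward direction vs DMSO control.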

[14] = read-out: E-selectin (Homo sapiens) (UniProt P16581); assay: BSK_3C_Eselectin: BioMAP Diversity Plus: 3C Assay for Eselectin Biomarker Activity (AID 2283015); conditions: primary human endothelial cells (HUVEC); actives raise or lower the signal
Method in brief: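 HUVEC, 3C stimulation; compound exposure 24 h; E-selectin by ELISA; gain- or loss-of-signal fitted bidirectionally vs DMSO baseline.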

[15] = read-out: Interleukin-1 alpha (IL1a), IL1A (gene 3552); assay: BSK_BE3C_IL1a: BioMAP Diversity Plus: BE3C Assay for Interleukin-1 alpha (IL1a) Biomarker Activity (AID 2283016); conditions: primary human bronchial epithelial cells; actives raise or lower the signal
Method in brief: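 ELISA read-out of IL-1a from human lung bronchial epithelial primary cells, 24 h post-dose. Gain or loss of signal fitted relative to DMSO negative control.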

[16] = read-out: Monocyte Chemoattractant Protein-1 (MCP1), CCL2 (gene 6347); assay: BSK_3C_MCP1: BioMAP Diversity Plus: 3C Assay for Monocyte Chemoattractant Protein-1 (MCP1) Biomarker Activity (AID 2283017); conditions: primary human endothelial cells (HUVEC); actives raise or lower the signal
Method in brief: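 HUVEC, 3C system; 24 h chemical exposure; MCP-1 by ELISA; bidirectional curve fit vs DMSO baseline.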

[17] = read-out: Monocyte Chemoattractant Protein-1 (MCP1), CCL2 (gene 6347); assay: BSK_4H_MCP1: BioMAP Diversity Plus: 4H Assay for Monocyte Chemoattractant Protein-1 (MCP1) Biomarker Activity (AID 2283018); conditions: primary human endothelial cells (HUVEC); actives raise or lower the signal
Method in brief: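 HUVEC primary cells, 24 h post-dose, MCP-1 by ELISA. Gain or loss of signal fitted bidirectionally vs DMSO baseline. Cytotoxicity: SRB stain (0.1% after 10% TCA fixation), read 560 nm, parallel cultures.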

[18] = read-out: Human Leukocyte Antigen - DR isotype (HLADR), HLA-DRA (gene 3122); assay: BSK_3C_HLADR: BioMAP Diversity Plus: 3C Assay for Human Leukocyte Antigen - DR isotype (HLADR) Biomarker Activity (AID 2283019); conditions: primary human endothelial cells (HUVEC); actives raise or lower the signal
Method in brief: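 HUVEC, 3C stimulation, 24 h post-dose; HLA-DR by ELISA; bidirectional curve fit vs DMSO baseline; gain or loss of signal scored.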

[19] = read-out: Interleukin-8 (IL8), CXCL8 (gene 3576); assay: BSK_3C_IL8: BioMAP Diversity Plus: 3C Assay for Interleukin-8 (IL8) Biomarker Activity (AID 2283020); conditions: primary human endothelial cells (HUVEC); actives raise or lower the signal
Method in brief: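 HUVEC, 3C stimulation; 24 h compound exposure; IL-8 read by ELISA; gain or loss of signal fitted relative to DMSO control.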

Measured: AC50

Sequence of human Peroxisome Proliferator-activated Receptor alpha (PPARa), PPARA (gene 5465) (Q07869 whole entry, looked up, the tested form may be a part): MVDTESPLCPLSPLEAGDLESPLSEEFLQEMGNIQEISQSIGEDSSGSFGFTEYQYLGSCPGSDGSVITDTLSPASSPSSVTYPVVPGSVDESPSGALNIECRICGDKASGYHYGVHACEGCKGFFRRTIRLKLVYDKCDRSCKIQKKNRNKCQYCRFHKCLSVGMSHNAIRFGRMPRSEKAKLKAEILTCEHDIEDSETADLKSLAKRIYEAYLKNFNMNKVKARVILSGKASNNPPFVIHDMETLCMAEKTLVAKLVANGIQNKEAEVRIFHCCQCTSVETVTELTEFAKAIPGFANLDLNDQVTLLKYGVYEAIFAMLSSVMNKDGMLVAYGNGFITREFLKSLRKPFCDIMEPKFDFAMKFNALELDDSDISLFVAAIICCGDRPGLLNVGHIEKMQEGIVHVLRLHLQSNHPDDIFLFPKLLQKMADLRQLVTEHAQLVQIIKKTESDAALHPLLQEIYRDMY
Sequence of Nuclear receptor subfamily 1 group I member 2 (Homo sapiens) (O75469 whole entry, looked up, the tested form may be a part): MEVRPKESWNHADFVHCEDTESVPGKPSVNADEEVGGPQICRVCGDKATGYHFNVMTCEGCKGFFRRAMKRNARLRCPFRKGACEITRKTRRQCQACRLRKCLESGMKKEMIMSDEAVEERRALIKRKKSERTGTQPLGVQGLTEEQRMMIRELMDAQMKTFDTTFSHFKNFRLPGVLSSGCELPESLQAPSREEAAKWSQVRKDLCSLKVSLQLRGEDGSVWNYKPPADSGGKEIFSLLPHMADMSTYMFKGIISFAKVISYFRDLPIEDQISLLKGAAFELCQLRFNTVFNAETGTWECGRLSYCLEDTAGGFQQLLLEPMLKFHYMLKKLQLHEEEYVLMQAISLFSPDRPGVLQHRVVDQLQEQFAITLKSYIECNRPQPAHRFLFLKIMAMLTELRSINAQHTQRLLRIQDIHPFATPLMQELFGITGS
Sequence of human Thyroid Receptor alpha (THRa1), THRA (gene 7067) (P10827 whole entry, looked up, the tested form may be a part): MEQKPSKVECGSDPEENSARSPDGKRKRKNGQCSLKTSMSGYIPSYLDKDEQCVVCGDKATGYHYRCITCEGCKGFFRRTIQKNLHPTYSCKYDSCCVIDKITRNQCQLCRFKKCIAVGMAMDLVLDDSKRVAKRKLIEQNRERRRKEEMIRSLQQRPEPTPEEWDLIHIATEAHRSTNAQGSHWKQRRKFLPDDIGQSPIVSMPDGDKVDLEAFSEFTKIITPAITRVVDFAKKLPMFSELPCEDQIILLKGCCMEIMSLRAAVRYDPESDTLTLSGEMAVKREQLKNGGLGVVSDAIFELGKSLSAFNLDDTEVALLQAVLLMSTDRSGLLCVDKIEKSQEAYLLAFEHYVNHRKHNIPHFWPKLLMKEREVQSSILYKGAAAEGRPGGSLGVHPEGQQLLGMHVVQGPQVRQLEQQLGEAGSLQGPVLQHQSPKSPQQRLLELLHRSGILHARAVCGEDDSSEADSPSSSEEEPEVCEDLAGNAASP
Sequence of E-selectin (Homo sapiens) (P16581 whole entry, looked up): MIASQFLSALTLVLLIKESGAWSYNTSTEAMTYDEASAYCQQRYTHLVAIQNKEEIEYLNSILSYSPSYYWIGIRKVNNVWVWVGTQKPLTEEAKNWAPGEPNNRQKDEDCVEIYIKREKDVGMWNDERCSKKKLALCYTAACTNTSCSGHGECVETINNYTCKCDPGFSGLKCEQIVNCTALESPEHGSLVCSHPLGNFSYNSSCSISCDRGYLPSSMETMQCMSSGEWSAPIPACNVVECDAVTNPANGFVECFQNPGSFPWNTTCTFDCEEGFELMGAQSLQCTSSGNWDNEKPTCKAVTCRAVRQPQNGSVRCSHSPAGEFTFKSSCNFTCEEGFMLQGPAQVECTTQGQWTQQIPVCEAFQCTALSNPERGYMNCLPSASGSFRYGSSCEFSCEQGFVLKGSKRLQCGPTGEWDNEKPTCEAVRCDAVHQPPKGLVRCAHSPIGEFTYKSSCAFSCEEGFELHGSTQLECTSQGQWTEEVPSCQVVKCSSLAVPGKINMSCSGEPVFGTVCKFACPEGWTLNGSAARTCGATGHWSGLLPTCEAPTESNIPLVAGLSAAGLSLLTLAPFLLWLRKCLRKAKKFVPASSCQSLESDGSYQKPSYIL
Sequence of human Retinoid X Receptor beta (RXRb), RXRB (gene 6257) (P28702 whole entry, looked up, the tested form may be a part): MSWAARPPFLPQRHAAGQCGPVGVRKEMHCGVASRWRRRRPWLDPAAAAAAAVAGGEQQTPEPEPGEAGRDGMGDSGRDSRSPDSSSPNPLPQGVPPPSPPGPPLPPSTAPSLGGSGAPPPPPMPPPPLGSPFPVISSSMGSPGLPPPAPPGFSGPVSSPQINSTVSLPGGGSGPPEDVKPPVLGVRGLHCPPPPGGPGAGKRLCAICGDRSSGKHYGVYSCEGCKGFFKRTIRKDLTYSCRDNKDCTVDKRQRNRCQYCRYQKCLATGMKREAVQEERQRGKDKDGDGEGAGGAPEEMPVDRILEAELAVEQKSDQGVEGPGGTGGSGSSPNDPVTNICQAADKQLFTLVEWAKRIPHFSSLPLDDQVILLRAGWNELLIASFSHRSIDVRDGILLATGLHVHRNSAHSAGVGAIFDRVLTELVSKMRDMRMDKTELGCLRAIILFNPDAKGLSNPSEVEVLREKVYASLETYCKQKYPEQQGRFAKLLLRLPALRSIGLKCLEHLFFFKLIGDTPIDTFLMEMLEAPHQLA
Sequence of Retinoic acid receptor alpha (Homo sapiens) (P10276 whole entry, looked up, the tested form may be a part): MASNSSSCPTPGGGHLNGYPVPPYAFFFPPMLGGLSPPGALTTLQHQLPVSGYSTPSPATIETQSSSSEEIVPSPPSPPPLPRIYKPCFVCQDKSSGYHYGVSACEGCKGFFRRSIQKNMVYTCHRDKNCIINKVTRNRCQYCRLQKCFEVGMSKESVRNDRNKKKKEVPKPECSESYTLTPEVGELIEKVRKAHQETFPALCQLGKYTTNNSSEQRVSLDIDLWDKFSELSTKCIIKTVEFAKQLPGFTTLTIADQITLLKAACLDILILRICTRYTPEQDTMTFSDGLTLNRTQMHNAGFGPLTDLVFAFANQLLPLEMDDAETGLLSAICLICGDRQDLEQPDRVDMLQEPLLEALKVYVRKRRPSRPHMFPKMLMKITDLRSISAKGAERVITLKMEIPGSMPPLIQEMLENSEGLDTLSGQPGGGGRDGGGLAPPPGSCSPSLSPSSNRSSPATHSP
Sequence of human RAR-related Orphan Receptor gamma (RORg), RORC (gene 6097) (P51449 whole entry, looked up, the tested form may be a part): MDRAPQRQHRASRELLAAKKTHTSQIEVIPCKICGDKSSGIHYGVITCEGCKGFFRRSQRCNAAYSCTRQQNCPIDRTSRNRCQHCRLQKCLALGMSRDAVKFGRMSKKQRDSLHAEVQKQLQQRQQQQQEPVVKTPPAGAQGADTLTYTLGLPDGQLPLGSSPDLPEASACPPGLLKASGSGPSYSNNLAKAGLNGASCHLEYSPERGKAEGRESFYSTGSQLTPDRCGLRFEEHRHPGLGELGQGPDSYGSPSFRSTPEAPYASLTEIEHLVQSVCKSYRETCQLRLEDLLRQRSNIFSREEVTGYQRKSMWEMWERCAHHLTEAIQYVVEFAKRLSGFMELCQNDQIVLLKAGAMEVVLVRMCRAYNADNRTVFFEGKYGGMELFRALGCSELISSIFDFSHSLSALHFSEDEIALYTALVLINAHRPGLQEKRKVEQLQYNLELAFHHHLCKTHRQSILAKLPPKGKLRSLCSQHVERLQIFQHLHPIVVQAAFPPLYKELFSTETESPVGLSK
Sequence of human Retinoic Acid Receptor gamma (RARg), RARG (gene 5916) (P13631 whole entry, looked up, the tested form may be a part): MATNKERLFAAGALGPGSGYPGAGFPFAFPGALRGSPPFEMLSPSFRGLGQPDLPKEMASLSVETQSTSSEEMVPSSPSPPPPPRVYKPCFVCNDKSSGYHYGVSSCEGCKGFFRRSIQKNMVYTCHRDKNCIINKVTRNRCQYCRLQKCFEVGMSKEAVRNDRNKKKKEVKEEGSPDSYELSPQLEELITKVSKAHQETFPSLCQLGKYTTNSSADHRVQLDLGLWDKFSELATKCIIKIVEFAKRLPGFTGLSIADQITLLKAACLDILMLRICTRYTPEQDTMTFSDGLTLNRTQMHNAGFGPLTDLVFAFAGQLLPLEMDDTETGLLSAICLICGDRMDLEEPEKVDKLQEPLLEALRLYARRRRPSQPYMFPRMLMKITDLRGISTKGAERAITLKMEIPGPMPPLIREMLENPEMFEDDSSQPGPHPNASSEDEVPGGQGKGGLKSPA
Sequence of Retinoic acid receptor RXR-alpha (Homo sapiens) (P19793 whole entry, looked up, the tested form may be a part): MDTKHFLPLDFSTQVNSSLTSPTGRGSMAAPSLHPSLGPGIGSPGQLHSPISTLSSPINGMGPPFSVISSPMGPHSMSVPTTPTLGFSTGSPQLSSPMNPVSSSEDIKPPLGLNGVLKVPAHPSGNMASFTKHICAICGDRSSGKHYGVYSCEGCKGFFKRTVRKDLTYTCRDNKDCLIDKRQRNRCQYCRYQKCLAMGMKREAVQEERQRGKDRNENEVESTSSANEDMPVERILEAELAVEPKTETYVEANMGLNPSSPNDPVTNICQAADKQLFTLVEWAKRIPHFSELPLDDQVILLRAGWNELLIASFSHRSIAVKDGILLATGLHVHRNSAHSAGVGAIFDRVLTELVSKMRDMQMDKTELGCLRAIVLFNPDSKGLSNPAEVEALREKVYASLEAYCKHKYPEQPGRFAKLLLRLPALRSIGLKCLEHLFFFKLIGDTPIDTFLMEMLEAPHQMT
Sequence of human Retinoic Acid Receptor beta (RARb), RARB (gene 5915) (P10826 whole entry, looked up, the tested form may be a part): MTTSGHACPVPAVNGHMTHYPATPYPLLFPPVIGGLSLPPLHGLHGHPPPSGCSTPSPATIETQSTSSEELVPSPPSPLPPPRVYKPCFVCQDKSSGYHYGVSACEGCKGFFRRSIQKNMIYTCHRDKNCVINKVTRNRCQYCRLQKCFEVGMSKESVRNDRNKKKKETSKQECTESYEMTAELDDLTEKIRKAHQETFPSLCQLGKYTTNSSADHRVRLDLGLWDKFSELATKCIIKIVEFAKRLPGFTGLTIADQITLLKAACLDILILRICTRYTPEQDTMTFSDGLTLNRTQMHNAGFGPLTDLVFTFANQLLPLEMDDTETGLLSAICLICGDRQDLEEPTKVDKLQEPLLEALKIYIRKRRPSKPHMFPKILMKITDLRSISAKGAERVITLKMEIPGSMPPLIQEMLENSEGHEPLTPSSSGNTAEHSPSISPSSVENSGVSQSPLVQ

OCCC(F)(F)C(F)(F)C(F)(F)C(F)(F)C(F)(F)C(F)(F)F
active: [2] 54.7 µM and 44.7 µM | [5] 46.5 µM and 56.6 µM | [16] 49.8 µM | [18] 46.1 µM and 42.1 µM | [19] 45.7 µM
inactive: [1] | [2] | [3] | [4] | [5] | [6] | [7] | [8] | [9] | [10] | [11] | [12] | [13] | [14] | [15] | [16] | [17] | [18] | [19]

c1ccc2cc3c(ccc4ccccc43)cc2c1
active: [5] 148 nM | [6] 16.9 µM and 6.24 µM and 6.09 µM
not listed: [3]
inactive: all other assays above

NCC(F)(F)C(F)(F)C(F)(F)C(F)(F)C(F)(F)C(F)(F)C(F)(F)F
not listed: [3] | [9] | [10]
inactive: all other assays above

CCC(=C(c1ccc(O)cc1)c1ccc(OCCN(C)C)cc1)c1ccccc1
active: [1] 11.8 µM | [2] 12.6 µM | [5] 5850 nM | [6] 10.9 µM and 9.84 µM and 11.1 µM | [7] 3.28 µM [middle of 4 runs] | [14] 11.1 µM | [15] 9.53 µM | [16] 8.6 µM | [17] 12.5 µM | [18] 8.28 µM | [19] 9.28 µM
inactive: [1] | [3] | [4] | [6] | [8] | [11] | [12] | [13]

OCCC(F)(F)C(F)(F)C(F)(F)C(F)(F)C(F)(F)C(F)(F)C(F)(F)C(F)(F)F
active: [2] 40.5 µM and 15.1 µM | [5] 12.7 µM and 17.4 µM and 19.9 µM | [14] 30 µM | [15] 18.2 µM and 18.6 µM | [16] 42.5 µM and 24.3 µM | [17] 43.6 µM | [18] 20 µM and 27.8 µM and 30 µM | [19] 48.2 µM
inactive: [1] | [2] | [7] | [9] | [10] | [11] | [12] | [13] | [14] | [15] | [16] | [17] | [19]
